This passage reports growth results from PubChem BioAssay (NCI).

The panel holds about 83,000 compounds, 20% with a hit somewhere; the sample as a whole holds those more often.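 The test compound was applied at a single concentration to cells in 96-well plates for 48 hours, and percent growth was recorded.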 Active and inactive are the calls of the source.

The subject of the assay is CCRF-CEM leukemia. As to the kind of experiment: NCI-60 one-dose screen, 48 h (100 = growth as untreated, 0 = no growth, -100 = all killed). As to conditions: 10 µM unless noted. Here is the method:
Growth inhibition of the CCRF-CEM human tumor cell line is measured as a screen for anti-cancer activity. Cells are grown in 96 well plates and exposed to the test compound for 48 hours. Compounds are tested at a single concentration, which is 10^-5 M for most compounds. The reported endpoint is percent growth (GI% or GIPRCNT), where numbers from 0 - 100% represent growth inhibition, and numbers from -100% - 0 represent cell death. For example, a value of 40 represents 60% growth inhibition. A value of 0 means no net growth occurred over the course of the experiment. A value of -40 indicates 40% of cells at the beginning of the experiment died by the end of the experiment. A value of -100 means all cells are dead at the end of the experiment.
NCI-60 Human Tumor Cell Lines Screen was performed using the standard one-dose NCI protocol, which is described in more detail at https://dtp.cancer.gov/discovery_development/nci-60/default.htm.
Compounds with GIPRCNT values below 10 were considered active. Activity score was based on GIPRCNT using the following formula: […]
Score is 0 for GIPRCNT values of 100 or above, 50 for GIPRCNT values of 0, and 100 for GIPRCNT values of -100.
Consider `C#Cc1cccc(Nc2ncnc3cc(OCCOC)c(OCCOC)cc23)c1`, for which the growth is 71.2% (inactive). The result for `Cc1nn(-c2nc3ccccc3[nH]2)c2c1C(c1ccc(OCc3ccc(F)cc3)cc1)CC(=O)N2` (stereo not given) reads 52.8% (inactive); that for `COc1cc2nccc(Oc3ccc(NC(=O)Nc4cc(C)on4)c(Cl)c3)c2cc1OC`, 22.3% (inactive); that for `Cc1ccc(C(=O)Nc2ccc(CN3CCN(C)CC3)c(C(F)(F)F)c2)cc1C#Cc1cnc2cccnn12`, -29.5% (active).

`O=C(CNc1nc(-c2ccc(Cl)cc2)cs1)Nc1ccc(-c2nc3ccccc3s2)cc1`: the growth was 93% (inactive). The result for `Cc1cccc(C)c1N1C(c2ccccc2)=NNC12C=CC(=O)c1c(O)cccc12` (stereo not given) reads 95.9% (inactive); that for `CSc1nc2ncnc(SC)c2[nH]1`, 105% (inactive).

For the molecule `Cc1nc(Nc2n[nH]c3c2CN(C(=O)N[C@H](CN(C)C)c2ccccc2)C3(C)C)c2sccc2n1`, the growth was 1.05% (active). Then `CCN1CCN(c2nc(C)cc(N(CCCNc3ccnc4cc(Cl)ccc34)Cc3ccc4c(c3)OCO4)n2)CC1`, with -13.5% (active); and `O=C(Nc1cnn2ccc(N3CCC[C@@H]3c3cc(F)ccc3F)nc12)N1CC[C@H](O)C1`, with 95.5% (inactive). The result for `Clc1ccc(Nc2nccc(Nc3ccc4[nH]ncc4c3)n2)cc1` reads 5.15% (active); that for `COc1cc(NCCCN)c2ncccc2c1`, 92.5% (inactive); that for `CN1CC[C@H](c2c(O)cc(O)c3c(=O)cc(-c4ccccc4Cl)oc23)[C@H](O)C1`, 10.2% (inactive).

On to `COc1ccc2nc3cc(Cl)ccc3c(Nc3ccc(N(C)C)cc3)c2c1`, for which the growth is 57.5% (inactive). Then `c1cc[n+](Cc2c3ccccc3cc3c2ccc2ccccc23)cc1`, with 55.5% (inactive); and `CN(C[C@@H]1COCCO1)S(=O)(=O)Nc1ccc2ccc3ncc(-c4cnn(C)c4)cc3c(=O)c2c1`, with 34.9% (inactive); and `COc1ncc(-c2ccc3nccc(-c4ccnnc4)c3c2)cc1NS(=O)(=O)c1ccc(F)cc1F`, with 1.61% (active). Then `COc1cc(Nc2ncc(F)c(Nc3ccc4c(n3)N(COP(=O)(O)O)C(=O)C(C)(C)O4)n2)cc(OC)c1OC`, with 29.9% (inactive); and `C[C@@H](NC(=O)c1ncnc(N)c1Cl)c1ncc(C(=O)Nc2cc(C(F)(F)F)c(Cl)cn2)s1`, with 78.5% (inactive); and `COc1ccc(COc2cc3oc(=O)c4cc(C(C)O)ccc4c3cc2OC)cc1` (stereo not given), with 77.1% (inactive). The result for `COc1cccc(Nc2ncnn3ccc(CN4CC[C@@H](N)[C@H](O)C4)c23)c1` reads 66.2% (inactive); that for `CCOc1cc2ncc(C#N)c(Nc3ccc(OCc4ccccn4)c(Cl)c3)c2cc1NC(=O)/C=C/CN(C)C`, 3.88% (active); that for `CC(C)C1CCC(C)C(C2(C#N)C(N)=NC(N)=C2C#N)C1=O` (stereo not given), 103% (inactive).

In the case of `O=C(NOCCO)c1ccc2cncn2c1Nc1ccc(I)cc1F`, the growth was 77.1% (inactive). `Cn1cc(-c2[nH]c3cc(NC(=O)[C@H](N)C4CCCCC4)cc4c3c2C=NNC4=O)cn1`: the growth was -29.4% (active). The result for `CC(=Nc1ccccc1)C1=C(O)C(Cc2ccccc2)NC1=O` (stereo not given) reads -10.9% (active); that for `CC(C)(C)c1nc(-c2cccc(NS(=O)(=O)c3c(F)cccc3F)c2F)c(-c2ccnc(N)n2)s1`, 59% (inactive); that for `Cc1cc2c3c(cccc3c1)C(=O)c1ccccc1-2`, 118% (inactive). Then `COC(=O)Nc1nc2ccc(C(=O)c3ccc(N(C)C4COC4)cc3)cc2[nH]1`, with 15.9% (inactive); and `Cc1cc2c(-c3nc4ccccn4c3N)c(O)c(O)cc2c(O)c1-c1c(C)cc2c(-c3nc4ccccn4c3N)c(O)c(O)cc2c1O`, with 23.1% (inactive); and `Nc1c2c(c(O)c3c1=C(CO)C=N3)=NCCS2`, with 6.13% (active). The result for `COC(=O)C1CCc2sc3ncnc(Nc4cn[nH]c4C(=O)Nc4ccc(CN5CCN(C)CC5)cc4)c3c21` (stereo not given) reads 1.79% (active); that for `CC(=O)CC1CCCC1c1ccc2ccccc2c1` (stereo not given), 97.6% (inactive). As for `CC1(C=O)NC(=O)NC1=O` (stereo not given), the growth was 95.7% (inactive).

As for `C[C@@H](Oc1cc(-n2cnc3ccc(CN4CCN(C)CC4)cc32)sc1C(N)=O)c1ccccc1C(F)(F)F`, the growth is 6.03% (active). The result for `COc1ccc(-c2cnc(-c3ccc(Cl)cc3)[nH]2)cc1OC` reads -55.7% (active); that for `C=CCn1c(=O)c2cnc(Nc3ccc(N4CCN(C)CC4)cc3)nc2n1-c1cccc(C(C)(C)O)n1`, 8% (active); that for `Cc1ccc(-c2cc3c(SCC(=O)Nc4cc(C(F)(F)F)ccc4Cl)nccn3n2)cc1`, 20.3% (inactive). The result for `Clc1ccc2c(NCCCNCc3ccc4c(c3)OCO4)ccnc2c1` reads 41.7% (inactive); that for `COc1cc2c(cc1OCCCCN1CCN(CC(=O)Nc3ccc(Cl)cc3C(=O)c3ccccc3Cl)CC1)N=CC1CCCN1C2=O` (stereo not given), -59.8% (active).
